The values below come from ChEMBL document CHEMBL1961873, “Compounds: GSK PKIS; Assays: Nanosyn kinase panel” (2012).

The target of assay [1] is Mitogen-activated protein kinase 3 (Homo sapiens) (UniProt P27361). The following applies: at 1 µM.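 Further: values are mean percent inhibition of MAPK3.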
Assay [2] has as its target SRSF protein kinase 3 (Homo sapiens) (UniProt Q9UPE1). The following applies: at 0.1 µM.
For assay [3] the target is unchanged. The settings on record: at 1 µM.
In assay [4] the target is Mitogen-activated protein kinase 14 (Homo sapiens) (UniProt Q16539). The following applies: at 0.1 µM.
Chain of Mitogen-activated protein kinase 14 (Homo sapiens) (Q16539 whole entry): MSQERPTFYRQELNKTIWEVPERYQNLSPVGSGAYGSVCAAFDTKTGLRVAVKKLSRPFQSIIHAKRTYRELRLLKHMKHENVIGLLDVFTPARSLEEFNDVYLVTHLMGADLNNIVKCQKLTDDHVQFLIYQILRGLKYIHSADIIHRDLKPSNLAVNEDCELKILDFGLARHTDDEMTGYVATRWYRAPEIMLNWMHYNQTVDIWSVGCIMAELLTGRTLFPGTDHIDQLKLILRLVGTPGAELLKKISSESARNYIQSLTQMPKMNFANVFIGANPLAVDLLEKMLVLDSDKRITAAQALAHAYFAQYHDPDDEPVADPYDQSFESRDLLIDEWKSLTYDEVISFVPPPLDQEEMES
The target is the same in assay [5]. The settings on record: at 1 µM.
Assay [6] has as its target Mitogen-activated protein kinase 11 (Homo sapiens) (UniProt Q15759). The settings on record: at 0.1 µM.
Assay [7] has the same target. The following applies: at 1 µM.
Assay [8] concerns the target T1, Mitogen-activated protein kinase 13 (Homo sapiens) (UniProt O15264).
T1 sequence (whole entry): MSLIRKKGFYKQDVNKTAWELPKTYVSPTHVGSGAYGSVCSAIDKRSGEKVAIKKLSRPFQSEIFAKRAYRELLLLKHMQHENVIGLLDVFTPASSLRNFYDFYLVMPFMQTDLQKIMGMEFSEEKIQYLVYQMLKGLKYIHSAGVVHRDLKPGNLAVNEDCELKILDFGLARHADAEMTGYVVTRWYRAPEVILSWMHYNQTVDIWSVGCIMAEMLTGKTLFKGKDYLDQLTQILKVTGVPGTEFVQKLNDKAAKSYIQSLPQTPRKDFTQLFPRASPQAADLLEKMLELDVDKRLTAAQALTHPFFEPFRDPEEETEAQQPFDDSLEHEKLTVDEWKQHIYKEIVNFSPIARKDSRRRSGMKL
The following applies: at 0.1 µM.

Assay [9] concerns the target T1, Mitogen-activated protein kinase 13 (Homo sapiens). The following applies: at 1 µM.
The target in assay [10] is T2, Mitogen-activated protein kinase 12 (Homo sapiens) (UniProt P53778).
T2 sequence (whole entry): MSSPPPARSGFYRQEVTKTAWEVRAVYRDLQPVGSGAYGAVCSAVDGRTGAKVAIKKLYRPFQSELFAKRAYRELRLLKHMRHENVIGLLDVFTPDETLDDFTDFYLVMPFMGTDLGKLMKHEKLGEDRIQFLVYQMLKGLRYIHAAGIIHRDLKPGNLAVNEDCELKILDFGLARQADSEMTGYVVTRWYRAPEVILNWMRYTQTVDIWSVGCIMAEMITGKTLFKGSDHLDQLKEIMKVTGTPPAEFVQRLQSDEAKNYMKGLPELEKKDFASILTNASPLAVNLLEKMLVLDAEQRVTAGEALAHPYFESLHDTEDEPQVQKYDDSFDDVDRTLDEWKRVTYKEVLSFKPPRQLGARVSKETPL
The settings on record: at 0.1 µM.

The target in assay [11] is T2, Mitogen-activated protein kinase 12 (Homo sapiens). The settings on record: at 1 µM.
The target of assay [12] is SRSF protein kinase 1 (Homo sapiens) (UniProt Q96SB4). The following applies: at 0.1 µM.
Chain of SRSF protein kinase 1 (Homo sapiens) (Q96SB4 whole entry): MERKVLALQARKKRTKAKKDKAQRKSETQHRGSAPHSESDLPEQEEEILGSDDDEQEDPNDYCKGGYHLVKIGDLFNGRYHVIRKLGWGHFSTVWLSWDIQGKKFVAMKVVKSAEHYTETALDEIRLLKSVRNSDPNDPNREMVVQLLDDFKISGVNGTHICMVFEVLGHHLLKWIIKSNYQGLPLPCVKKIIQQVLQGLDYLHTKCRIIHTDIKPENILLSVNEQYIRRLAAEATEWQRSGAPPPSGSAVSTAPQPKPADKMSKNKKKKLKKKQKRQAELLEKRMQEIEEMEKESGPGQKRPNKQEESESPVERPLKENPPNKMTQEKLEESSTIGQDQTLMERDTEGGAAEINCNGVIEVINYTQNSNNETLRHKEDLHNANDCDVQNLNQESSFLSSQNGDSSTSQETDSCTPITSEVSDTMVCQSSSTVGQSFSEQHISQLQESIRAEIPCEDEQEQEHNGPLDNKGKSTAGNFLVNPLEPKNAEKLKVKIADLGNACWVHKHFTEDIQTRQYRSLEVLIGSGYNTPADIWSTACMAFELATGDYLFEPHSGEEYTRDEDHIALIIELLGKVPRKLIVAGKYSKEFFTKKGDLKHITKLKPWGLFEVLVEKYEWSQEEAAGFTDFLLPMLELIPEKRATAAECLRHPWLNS
The target is the same in assay [13]. The settings on record: at 1 µM.
Assay [14] has as its target Phosphatidylinositol 4,5-bisphosphate 3-kinase catalytic subunit alpha isoform (Homo sapiens) (UniProt P42336). The following applies: at 0.1 µM.
Assay [15] shares this target. The following applies: at 1 µM.
Assay [16] has as its target T3, Phosphatidylinositol 4,5-bisphosphate 3-kinase catalytic subunit delta isoform (Homo sapiens) (UniProt O00329).
T3 sequence (whole entry): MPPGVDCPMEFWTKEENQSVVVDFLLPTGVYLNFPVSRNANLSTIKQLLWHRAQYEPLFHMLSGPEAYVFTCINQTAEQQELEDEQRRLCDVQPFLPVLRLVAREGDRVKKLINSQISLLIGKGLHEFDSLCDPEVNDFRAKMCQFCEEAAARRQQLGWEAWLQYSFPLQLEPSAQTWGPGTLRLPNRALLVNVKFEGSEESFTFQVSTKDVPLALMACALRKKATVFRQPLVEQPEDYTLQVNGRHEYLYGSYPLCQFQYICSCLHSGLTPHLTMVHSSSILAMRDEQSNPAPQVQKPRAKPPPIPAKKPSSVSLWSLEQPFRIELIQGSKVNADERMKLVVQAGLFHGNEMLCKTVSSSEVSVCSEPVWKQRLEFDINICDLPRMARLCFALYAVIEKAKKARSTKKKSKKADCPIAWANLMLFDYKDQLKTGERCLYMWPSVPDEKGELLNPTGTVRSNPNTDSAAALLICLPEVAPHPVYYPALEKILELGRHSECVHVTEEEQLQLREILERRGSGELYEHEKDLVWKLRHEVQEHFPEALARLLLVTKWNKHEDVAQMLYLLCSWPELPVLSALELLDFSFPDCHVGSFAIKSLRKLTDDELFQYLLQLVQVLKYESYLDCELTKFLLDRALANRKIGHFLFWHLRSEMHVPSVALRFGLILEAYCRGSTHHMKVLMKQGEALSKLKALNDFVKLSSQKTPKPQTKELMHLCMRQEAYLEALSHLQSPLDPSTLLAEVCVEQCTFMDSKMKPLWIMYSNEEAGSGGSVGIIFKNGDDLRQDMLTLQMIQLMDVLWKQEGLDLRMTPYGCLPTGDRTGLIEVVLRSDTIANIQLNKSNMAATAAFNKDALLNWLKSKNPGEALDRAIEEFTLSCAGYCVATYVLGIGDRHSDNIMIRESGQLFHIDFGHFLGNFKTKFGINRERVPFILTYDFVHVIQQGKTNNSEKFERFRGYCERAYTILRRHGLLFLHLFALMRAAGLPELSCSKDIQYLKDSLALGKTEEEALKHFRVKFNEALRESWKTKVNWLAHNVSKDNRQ
The settings on record: at 0.1 µM.

Assay [17] concerns the target T3, Phosphatidylinositol 4,5-bisphosphate 3-kinase catalytic subunit delta isoform (Homo sapiens). The following applies: at 1 µM.
Assay [18] has as its target Phosphatidylinositol 4-kinase beta (Homo sapiens) (UniProt Q9UBF8). The settings on record: at 0.1 µM.
Assay [19] has the same target. The settings on record: at 1 µM.
Assay [20] concerns the target Sphingosine kinase 1 (Homo sapiens) (UniProt Q9NYA1). The following applies: at 0.1 µM.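 Further: mean percent inhibition of SPHK1 activity, measured within the GSK PKIS screening panel.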

The term inhibition denotes the relative decrease from the control value, in per cent.

The structures appear in SMILES notation.

Chain of Phosphatidylinositol 4,5-bisphosphate 3-kinase catalytic subunit alpha isoform (Homo sapiens) (P42336 whole entry, canonical isoform): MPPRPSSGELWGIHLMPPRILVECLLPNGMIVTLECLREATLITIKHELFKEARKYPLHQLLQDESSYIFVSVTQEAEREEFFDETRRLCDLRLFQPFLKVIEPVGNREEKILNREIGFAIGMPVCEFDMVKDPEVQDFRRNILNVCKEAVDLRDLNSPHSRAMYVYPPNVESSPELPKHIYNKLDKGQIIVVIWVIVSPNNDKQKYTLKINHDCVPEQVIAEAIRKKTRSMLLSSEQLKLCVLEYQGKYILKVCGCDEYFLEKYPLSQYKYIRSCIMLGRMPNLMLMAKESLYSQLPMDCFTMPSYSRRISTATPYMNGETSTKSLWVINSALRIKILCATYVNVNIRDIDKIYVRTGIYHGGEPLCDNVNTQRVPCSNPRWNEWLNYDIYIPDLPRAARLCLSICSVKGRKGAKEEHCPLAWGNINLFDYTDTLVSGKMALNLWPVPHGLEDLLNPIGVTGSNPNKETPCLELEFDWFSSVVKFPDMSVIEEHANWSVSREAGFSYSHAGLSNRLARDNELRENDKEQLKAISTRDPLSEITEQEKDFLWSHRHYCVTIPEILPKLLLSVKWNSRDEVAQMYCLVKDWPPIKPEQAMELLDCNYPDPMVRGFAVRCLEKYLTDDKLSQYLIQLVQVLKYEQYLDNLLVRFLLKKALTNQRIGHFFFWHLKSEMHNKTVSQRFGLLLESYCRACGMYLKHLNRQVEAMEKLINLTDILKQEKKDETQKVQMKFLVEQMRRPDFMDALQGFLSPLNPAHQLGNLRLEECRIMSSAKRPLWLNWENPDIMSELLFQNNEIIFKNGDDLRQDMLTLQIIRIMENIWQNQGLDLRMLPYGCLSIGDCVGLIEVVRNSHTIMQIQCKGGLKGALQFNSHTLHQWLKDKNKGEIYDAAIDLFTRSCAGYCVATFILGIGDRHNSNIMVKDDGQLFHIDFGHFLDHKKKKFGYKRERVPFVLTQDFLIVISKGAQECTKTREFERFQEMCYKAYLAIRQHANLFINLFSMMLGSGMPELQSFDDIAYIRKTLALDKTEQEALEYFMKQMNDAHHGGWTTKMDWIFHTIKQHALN
Chain of Mitogen-activated protein kinase 11 (Homo sapiens) (Q15759 whole entry): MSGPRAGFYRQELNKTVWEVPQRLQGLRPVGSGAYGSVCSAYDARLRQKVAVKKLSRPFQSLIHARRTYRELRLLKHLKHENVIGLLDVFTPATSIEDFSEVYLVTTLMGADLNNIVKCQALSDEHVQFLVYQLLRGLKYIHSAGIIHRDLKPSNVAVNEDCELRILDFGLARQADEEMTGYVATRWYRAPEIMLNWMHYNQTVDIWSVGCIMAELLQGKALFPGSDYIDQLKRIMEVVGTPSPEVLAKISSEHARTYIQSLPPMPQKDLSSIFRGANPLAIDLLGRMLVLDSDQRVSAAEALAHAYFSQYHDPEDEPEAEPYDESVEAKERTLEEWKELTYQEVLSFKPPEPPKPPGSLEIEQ
Chain of SRSF protein kinase 3 (Homo sapiens) (Q9UPE1 whole entry): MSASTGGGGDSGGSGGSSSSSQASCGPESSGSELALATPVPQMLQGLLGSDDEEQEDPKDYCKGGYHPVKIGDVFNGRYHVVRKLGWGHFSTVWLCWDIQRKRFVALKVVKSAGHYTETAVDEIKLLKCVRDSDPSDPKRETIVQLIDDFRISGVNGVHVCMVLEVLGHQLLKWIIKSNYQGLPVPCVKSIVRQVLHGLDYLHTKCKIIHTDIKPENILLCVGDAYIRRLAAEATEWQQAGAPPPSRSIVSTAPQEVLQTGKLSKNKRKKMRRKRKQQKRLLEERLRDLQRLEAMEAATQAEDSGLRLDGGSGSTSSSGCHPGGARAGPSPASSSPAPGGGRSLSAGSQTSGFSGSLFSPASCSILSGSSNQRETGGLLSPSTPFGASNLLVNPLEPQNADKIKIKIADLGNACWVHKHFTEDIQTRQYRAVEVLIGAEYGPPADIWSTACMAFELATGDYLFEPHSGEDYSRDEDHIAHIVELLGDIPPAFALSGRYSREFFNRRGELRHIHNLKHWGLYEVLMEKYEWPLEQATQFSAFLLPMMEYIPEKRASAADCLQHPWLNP
Chain of Phosphatidylinositol 4-kinase beta (Homo sapiens) (Q9UBF8 2-816 limits assumed): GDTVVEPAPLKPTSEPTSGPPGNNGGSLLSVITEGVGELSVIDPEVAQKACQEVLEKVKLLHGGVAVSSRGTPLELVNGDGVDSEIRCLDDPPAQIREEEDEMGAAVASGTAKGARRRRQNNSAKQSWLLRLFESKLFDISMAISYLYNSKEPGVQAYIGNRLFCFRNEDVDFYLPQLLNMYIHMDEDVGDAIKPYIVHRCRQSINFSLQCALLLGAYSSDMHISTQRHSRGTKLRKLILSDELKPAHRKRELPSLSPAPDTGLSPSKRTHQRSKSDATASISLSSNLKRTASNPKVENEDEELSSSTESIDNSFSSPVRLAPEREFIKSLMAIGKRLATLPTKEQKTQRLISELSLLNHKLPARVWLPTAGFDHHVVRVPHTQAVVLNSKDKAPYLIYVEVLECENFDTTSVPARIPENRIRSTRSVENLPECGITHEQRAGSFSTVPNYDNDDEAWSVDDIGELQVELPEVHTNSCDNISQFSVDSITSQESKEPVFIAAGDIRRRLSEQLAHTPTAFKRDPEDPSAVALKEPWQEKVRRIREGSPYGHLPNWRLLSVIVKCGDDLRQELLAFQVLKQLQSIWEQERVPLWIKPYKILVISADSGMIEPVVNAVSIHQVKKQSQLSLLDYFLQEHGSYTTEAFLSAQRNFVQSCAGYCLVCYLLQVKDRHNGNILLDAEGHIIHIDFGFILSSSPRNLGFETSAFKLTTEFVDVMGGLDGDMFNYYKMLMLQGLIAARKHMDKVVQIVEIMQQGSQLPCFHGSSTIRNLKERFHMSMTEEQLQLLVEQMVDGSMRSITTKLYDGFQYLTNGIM
Chain of Sphingosine kinase 1 (Homo sapiens) (Q9NYA1 whole entry): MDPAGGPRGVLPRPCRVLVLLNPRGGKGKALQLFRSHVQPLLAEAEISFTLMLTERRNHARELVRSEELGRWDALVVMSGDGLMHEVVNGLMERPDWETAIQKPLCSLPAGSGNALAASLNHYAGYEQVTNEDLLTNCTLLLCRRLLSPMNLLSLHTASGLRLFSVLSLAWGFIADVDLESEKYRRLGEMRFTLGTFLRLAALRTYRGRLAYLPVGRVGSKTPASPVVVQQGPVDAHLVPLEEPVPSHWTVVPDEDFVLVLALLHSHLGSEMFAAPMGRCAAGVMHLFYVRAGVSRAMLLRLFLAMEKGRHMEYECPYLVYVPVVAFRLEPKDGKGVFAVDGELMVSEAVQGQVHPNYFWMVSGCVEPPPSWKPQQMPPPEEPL
Chain of Mitogen-activated protein kinase 3 (Homo sapiens) (P27361 whole entry): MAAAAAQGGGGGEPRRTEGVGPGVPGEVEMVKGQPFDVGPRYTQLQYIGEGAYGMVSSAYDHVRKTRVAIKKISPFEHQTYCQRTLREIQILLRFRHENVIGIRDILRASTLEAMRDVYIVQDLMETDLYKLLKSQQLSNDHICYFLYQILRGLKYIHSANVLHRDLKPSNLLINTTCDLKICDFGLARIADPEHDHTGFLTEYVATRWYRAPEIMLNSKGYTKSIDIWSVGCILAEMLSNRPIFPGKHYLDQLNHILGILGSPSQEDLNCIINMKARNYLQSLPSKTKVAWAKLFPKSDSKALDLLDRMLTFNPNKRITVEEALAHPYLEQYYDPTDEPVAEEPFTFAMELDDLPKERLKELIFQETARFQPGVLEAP

For `COc1cc2ncn(-c3cc(OCc4ccccc4C(F)(F)F)c(C(N)=O)s3)c2cc1OC`, the inhibition in assay [1] was 3.77%; in assay [2], -2.16%; in [3] it was 5.51%; in assay [4], 9.41%; in assay [5], 9.56%; in assay [6] it was 3.98%. The inhibition in assay [7] is 7.82%; in assay [8], 5.41%; in assay [9], 5.14%; in assay [10], 4.2%; in [11], 6.13%; in [12], -1.32%. For the same compound, the inhibition in assay [13] was 0.47%; in [14], 4.61%; in [15], 18.7%; in assay [16], 2.08%; in assay [17], 15.9%; in assay [18] it was -3.15%. The inhibition in [19] amounted to 1.79%; in assay [20], 1.28%.

For `CCc1cccc(NC(=O)Nc2ccc(Oc3ccc4nc(NC(=O)OC)[nH]c4c3)cc2)c1`, the inhibition in assay [1] turned out to be 2.79%; in assay [2] it was 1.41%; in [3], 2.28%; in assay [4] it was 2.41%; in [5], 3.05%; in assay [6], 1.54%. Moreover, the inhibition in assay [7] was 6.14%; in [8] it was 0.54%; in assay [9], 0.33%; in assay [10], -0.64%; in assay [11], 1.54%; in assay [12] it was 0.34%. Further, the inhibition in [13] was determined as 1.37%; in [14], 0.8%; in assay [15] it was 2.44%; in assay [16], 0.28%; in assay [17] it was 3.23%; in assay [18], 5.24%. Also, the inhibition in [19] was -4.52%.

As to `CC1=C(C(=O)Nc2ccc3[nH]ncc3c2)C(c2ccc(F)cc2)NC(=O)N1` (stereo not drawn), the inhibition was 3.56% in [1]; -2.61% in assay [2]; -0.84% in assay [3]; 2.74% in assay [4]; 6.99% in assay [5]; 2.94% in assay [6]. Moreover, the inhibition is 3.88% in [7]; 0.78% in assay [8]; 2.31% in [9]; 0.89% in assay [10]; 1.7% in [11]; -0.16% in assay [12]. The inhibition in [13] is -1.24%; in [14], 2.51%; in assay [15] it was 5.96%; in assay [16] it was 2.41%; in assay [17], 3.62%; in assay [18], 1.44%. For the same compound, the inhibition came out at 1.28% in assay [19] and 1.05% in assay [20].

With `COc1cc(C)c(NC(=O)CN(C)C)cc1Nc1nc(Nc2cccc(F)c2C(N)=O)c2cc[nH]c2n1`, the inhibition in [1] is 0.63%; in assay [2], 2.12%; in assay [3], 7.69%; in assay [4], 1.35%; in [5], 5.59%; in assay [6], 3.27%. For the same compound, the inhibition in [7] is 3.23%; in assay [8], -0.43%; in [9] it was 1.87%; in [10], 0.52%; in assay [11] it was 1.38%; in assay [12], -2.61%. The inhibition in [13] is -3.29%; in assay [14], 0.75%; in assay [15], 0.03%; in assay [16], 0.12%; in [17], 2.2%; in assay [18], 5.07%. In addition, in assay [19], the inhibition turned out to be 1.45%.

`O=C1Nc2ccc(C(=O)c3ccco3)cc2C1=Cc1cc(Cl)c(O)c(Cl)c1`: the inhibition in assay [1] is 3.14%; in assay [2], -3.06%; in assay [3] it was 0.75%; in assay [4], 2.28%; in [5], 6.71%; in [6], 1.71%. The inhibition in assay [7] was 3.75%; in assay [8], 0.88%; in assay [9], 2.9%; in [10] it was 0.31%; in assay [11] it was 5.17%; in assay [12], -1.28%. Also, the inhibition in assay [13] was 1.6%; in [14], 21.6%; in assay [15] it was 69.1%; in assay [16] it was 8.04%; in assay [17], 24.9%; in assay [18], 37.4%. Besides, the inhibition in assay [19] was 80.7%; in assay [20] it was 7.33%.

With `CCn1c(-c2nonc2N)nc2c(N3CCCC3)nccc21`, the inhibition in assay [1] was 1.82%; in [2], 0.04%; in assay [3], -1.21%; in [4], 1.24%; in [5] it was -3.47%; in assay [6], 0.58%. In addition, the inhibition in [7] is 2.54%; in assay [8] it was -0.53%; in assay [9], -1.01%; in assay [10], 0.01%; in [11], -1.61%; in [12] it was 0.36%. Besides, the inhibition was 0.58% in [13]; -1.75% in assay [14]; -0.26% in [15]; 0.19% in assay [16]; 0.29% in assay [17]; -6.46% in assay [18]. In addition, the inhibition was -2.5% in assay [19] and 2.26% in assay [20].
